Bioassay records (PubChem)
HCMV antiviral: human cytomegalovirus inhibition; 4.5% of 410,000 active; activity change, negative = inhibition, % at 57.5 µM; HFF cells, HCMV-luciferase reporter, 72 h; hits give low values; in the data active = activity change below about -60%; inconclusive = no clear call, values can overlap the other calls; inactive = above about -39%
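Cell-based, HFFs, 1000 cells/well, 16 h 37C; cpds in DMSO + HCMV-luc, MOI 1 PFU/cell; 72 h 37C; OneGlo luminescence after 5 min RT; norm. to buffer vs Salinomycin 10uM.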
FMDV inh: foot and mouth disease virus antiviral activity; Potency, µM (highest dose often 57.9 µM), inactives show at the highest dose activity change, negative = inhibition, hits mostly inhibitors; 1.2% of 410,000 active; FMDV antiviral cell-based qHTS; calls by dose curve; tested in HEK293T cells; also: read-out not given here; potency is read from the fitted curve at half-maximal effect; nearly all actives have a fitted effect of over 45% in size
Sm TGR inh: blocks Schistosoma mansoni thioredoxin glutathione reductase; Q962Y6; purified TGR, DTNB reduction, TNB absorbance 405 nm; Potency, µM (top dose mostly 114 µM), inactives show at the highest dose activity change, negative = inhibition, actives largely listed as inhibitors; 3% of 360,000 active; AID 485364; also: potency is read from the fitted curve at half-maximal effect; nearly all actives have a fitted effect of over 60% in size
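First, TGR (20 nM dispensed) and NADPH were mixed with compound. Second, a 15 min room-temperature incubation followed. Third, further NADPH and then DTNB were added to start the reaction. Finally, TNB absorbance was monitored kinetically.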
VACV Venus inh: vaccinia inhibition (Venus reporter); Vaccinia virus Venus reporter expression, fluorescence; Potency, µM (highest dose often 36.5 µM), without a hit: top-dose activity change, negative = inhibition, actives largely listed as inhibitors; AID 720580; 0.46% of 330,000 active; calls by dose curve; tested in A549 cells; also: potency is read from the fitted curve at half-maximal effect; nearly all actives have a fitted effect of over 30% in size
HCV inh: blocks hepatitis C virus; Huh7.5.1 HCVcc-Cre infection, luciferase reporter, 44 h; Potency, µM (highest dose often 41.8 µM), for inactives: top-dose activity change, negative = inhibition, actives largely listed as inhibitors; 3.4% of 340,000 active; AID 651820; also: potency is read from the fitted curve at half-maximal effect
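Seed cells (1,000/well) for 4 h; treat with compound and infect with HCVcc-Cre, moi about 0.5. Incubate 44 h, then detect luciferase activity.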
VACV mCherry inh: vaccinia inhibition (mCherry reporter); Vaccinia virus mCherry reporter infection, fluorescence; Potency, µM (highest dose often 36.5 µM), for inactives: top-dose activity change, negative = inhibition, usual class: inhibitors; 0.63% of 310,000 active; AID 720579; calls by dose curve; tested in A549 cells; also: potency is read from the fitted curve at half-maximal effect; nearly all actives have a fitted effect of over 35% in size
* marks the source's active call; other numbers are inactive results; [ ] = another dose, or the depositor's remark. Rows were chosen to be rich in hits. Some 9.3% of all compounds tested hit in one or more screens of this group. Unless noted, calls follow the shape of the dose curve; as a rule, active = well fitted curve in the direction sought with a large enough effect; inconclusive = small, poorly fitted or top-dose-only effect, or another doubt; inactive = no such curve, though single readings can be large; an effect the other way counts as inactive or inconclusive. % is scaled to controls: 0 for no effect and ±100 for the full control effect.

How did COc1ccc(C(=O)N2CCN(c3ccccn3)CC2)cc1 do in these assays?
HCMV antiviral: -13; FMDV inh: 4%; Sm TGR inh: -1%; HCV inh: 13%

Results for CC1CCCC(C)N1C(=O)COC(=O)CCC(=O)c1cccs1 (configuration not stated) ?
HCMV antiviral: 18; FMDV inh: 7%; VACV Venus inh: 1%; HCV inh: 3%; VACV mCherry inh: inactive

Results for Cn1nccc1C(=O)Nc1cccc(S(=O)(=O)N2CCOCC2)c1 ?
HCMV antiviral: -25; FMDV inh: -17%; Sm TGR inh: 0%; HCV inh: 5%

How did COc1cccc(CNC(=O)c2oc3c(c2C)-c2nn(Cc4cccc(Cl)c4)cc2CC3)c1 do in these assays?
HCMV antiviral: -92*; FMDV inh: -23%; Sm TGR inh: -1%; VACV Venus inh: -10%; VACV mCherry inh: -18%

How did COCc1nc(-c2cc(Br)ccc2OC)no1 do in these assays?
HCMV antiviral: 17; FMDV inh: -13%; Sm TGR inh: -2%; VACV Venus inh: -3%; HCV inh: 13µM*

What do the screens show for `CSCCCNC(=S)Nc1cccc(S(=O)(=O)NC2=NCCC2)c1`?
HCMV antiviral: inconclusive; FMDV inh: 53%; Sm TGR inh: inconclusive; VACV Venus inh: -6%; HCV inh: 7%; VACV mCherry inh: -15%

How did O=C(Nc1ccc2c(c1)OCCO2)C(CCc1ccccc1)N(Cc1ccccc1)Cc1ccccc1 (configuration not stated) do in these assays?
HCMV antiviral: -22; FMDV inh: -13%; VACV Venus inh: 4%; VACV mCherry inh: 28%

What do the screens show for `CCCc1nc(SCC(=O)c2ccccc2)c2c(=O)n(C)c(=O)n(C)c2n1`?
HCMV antiviral: inconclusive; FMDV inh: inconclusive; Sm TGR inh: 8%; VACV Venus inh: -25%; HCV inh: 11µM*; VACV mCherry inh: -2%

How did O=[N+]([O-])c1ccc(O)c(/C=N/Nc2nc3ccccc3[nH]2)c1 do in these assays?
HCMV antiviral: -99*; FMDV inh: 11%; Sm TGR inh: 4%; VACV Venus inh: inconclusive; HCV inh: 11µM*; VACV mCherry inh: 8.9µM*

What do the screens show for `O=C(NNC(=S)Nc1ccccc1)c1cc(Br)ccc1Cl`?
HCMV antiviral: 40; FMDV inh: 1%; Sm TGR inh: -1%; VACV Venus inh: -9%; HCV inh: 6%; VACV mCherry inh: -17%

How did O=C(Nc1nc2c(F)cc(F)cc2s1)c1ccccn1 do in these assays?
HCMV antiviral: -99*; FMDV inh: -68%; Sm TGR inh: -29%; VACV Venus inh: inconclusive; HCV inh: 10µM*; VACV mCherry inh: inconclusive

How did CCOC(=O)C1=NNC2(c3ccc(C)cc3)C(=O)N(c3ccccc3)C(=O)C12 (configuration not stated) do in these assays?
HCMV antiviral: 0; FMDV inh: -14%; Sm TGR inh: -10%; VACV Venus inh: -15%; HCV inh: 2%; VACV mCherry inh: inconclusive

Results for COc1cc(C)nc(-c2csc(C)n2)n1 ?
HCMV antiviral: -86*; FMDV inh: -1%; Sm TGR inh: 0%; HCV inh: 4%

What do the screens show for `COCCCn1c(SCC(=O)N(C)C)nnc1-c1ccccc1`?
HCMV antiviral: 14; FMDV inh: 14%; Sm TGR inh: -1%; HCV inh: 10%

Results for COc1ccc(C(=O)Nc2cccc(/C=C/c3nc4ccccc4c(=O)[nH]3)c2)cc1 ?
HCMV antiviral: -84*; FMDV inh: inconclusive; Sm TGR inh: 10%; HCV inh: 1.3µM*

What do the screens show for `Cc1ccc(Cn2c(C(=O)Nc3ccc(Cl)cc3)cc3sccc32)cc1`?
HCMV antiviral: 19; FMDV inh: 0%; Sm TGR inh: 0%; VACV Venus inh: -4%; VACV mCherry inh: -6%

How did Nc1nonc1-n1nnc(C(=O)N/N=C/c2cc(Br)cs2)c1-c1ccccc1 do in these assays?
HCMV antiviral: -69*; FMDV inh: -22%; Sm TGR inh: 11%; VACV Venus inh: -21%; HCV inh: -11%; VACV mCherry inh: -28%

Results for O=C1c2ccccc2NC(c2ccc3c(c2)OCO3)N1Cc1ccco1 (configuration not stated) ?
VACV Venus inh: -12%; VACV mCherry inh: -5%

How did OCCNCc1c(OCc2ccc(Cl)cc2)ccc2ccccc12 do in these assays?
HCMV antiviral: -79*; FMDV inh: -21%; Sm TGR inh: 14%; VACV Venus inh: -19%; HCV inh: 11µM*; VACV mCherry inh: -37%

What do the screens show for `C=CCn1c2ccccc2c2nnc(SCCCn3c(=O)[nH]c4ccccc43)nc21`?
HCMV antiviral: 51; FMDV inh: inconclusive; Sm TGR inh: -1%; VACV Venus inh: 10µM*; HCV inh: 10µM*

How did Cc1ccc(C2=[N+]([O-])C3(CCCCC/C3=N\O)N(O)C2(C)C)o1 (configuration not stated) do in these assays?
HCMV antiviral: 12; FMDV inh: -17%; Sm TGR inh: -27%; VACV Venus inh: inconclusive; HCV inh: 15%

How did Cn1cc(C(=O)N/N=C/C2=C(N3CCOCC3)C(=C/c3ccc([N+](=O)[O-])cc3)/CC2)ccc1=O do in these assays?
HCMV antiviral: -17; FMDV inh: -13%; VACV Venus inh: -4%; HCV inh: inconclusive; VACV mCherry inh: -6%

Results for CCCc1nnc(NS(=O)(=O)c2ccc(OC)cc2)s1 ?
HCMV antiviral: -2; FMDV inh: 17%; Sm TGR inh: 12%; VACV Venus inh: -4%; HCV inh: -1%; VACV mCherry inh: inactive

What do the screens show for `CCN1CCCC1CNC1=NCCCCC1` (configuration not stated)?
HCMV antiviral: -10; FMDV inh: 17%; Sm TGR inh: -27%; VACV Venus inh: -3%; HCV inh: 4%; VACV mCherry inh: -4%

Results for Clc1ccccc1-c1nc(-c2ccccc2)n[nH]1 ?
HCMV antiviral: 74; FMDV inh: 27%; Sm TGR inh: -15%; HCV inh: inconclusive

What do the screens show for `CCOC(=O)C1CCN(C(=O)c2ccccc2)c2scc(-c3ccccc3)c2C1=O` (configuration not stated)?
HCMV antiviral: inconclusive; FMDV inh: 32µM*; VACV Venus inh: -22%; VACV mCherry inh: -3%

What do the screens show for `Cc1ccc(S(=O)(=O)Nc2ccc3nc(N)sc3c2)cc1`?
HCMV antiviral: -89*; FMDV inh: 41%; Sm TGR inh: 4%; HCV inh: 13µM*
